Publication PMC5540273 (PLoS ONE, 2017)

Each molecule was assayed on PIM2. Conditions: concentration: 1 μM, replicates: in singlicate; n = 1.
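Note: KINOMEscan kinase panel screen.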

SMILES | %Inh [%]
FC(F)(F)c1ccc(/C=C/c2cncnc2Nc2ccc3[nH]c(Cc4ccccc4)nc3c2)cc1 [GW709199] | 22
O=C(Nc1cccc(-c2nn3ccccc3c2-c2ccnc(Nc3cccc(F)c3)n2)c1)c1c(F)ccc(F)c1Cl [GSK357952] | 0
O=C(Nc1ccccc1F)NC1CCN(c2ccnc(Nc3ccc(F)cc3)n2)CC1 [GSK1379800] | 0
Cc1occc1-c1ncc(OC[C@@H](N)Cc2c[nH]c3ccccc23)cc1-c1ccc2[nH]nc(C)c2c1.O=C(O)C(F)(F)F [GSK682037] | 97.4
C[C@@H]1CC[C@@H](C(=O)Nc2ccccc2)CN1c1cc(-c2ccc3c(N)n[nH]c3c2)nc(N)n1 [GSK2286062] | 0
Cl.NC(=O)c1cccc(Nc2nccc(Nc3ccc(Oc4c(Cl)cccc4Cl)c(Cl)c3)n2)c1 [GW659009] | 0
Cc1ccc(C(=O)Nc2ccc(Nc3ccnc4cc(-c5nccs5)ccc34)cc2O)cc1.Cl [GW494702] | 6
CNC(=O)c1ccccc1Nc1nc(Nc2ccc(N3CCOCC3)cc2)ncc1Cl.Cl [GSK1576028] | 0
COc1cc(Nc2nccc(-c3c(-c4cccc(NC(=O)c5c(F)cccc5F)c4)nn4ccccc34)n2)cc(OC)c1OC [GSK323521] | 0
Nc1ncnc2c1nc(-c1ccccc1)n2-c1ccccc1 [SKF-97293] | 0
Fc1ccc(-c2ncn(C3CCNCC3)c2-c2ccnc(Oc3ccc(-c4ccccc4)cc3)n2)cc1 [SB-245391] | 4
Cl.Cl.NCC(NCc1ccc(-c2ccnc3[nH]ccc23)s1)c1ccccc1 (stereo not shown) [GSK1321565] | 0
CC(=O)N1CCN(c2ccc(Nc3nccc(-c4sc(C(C)C)nc4-c4cccc(NS(=O)(=O)c5cccc(Cl)c5)c4)n3)cn2)CC1 [GSK1660437] | 0
COc1ccc(Nc2nccc(N3CCC(NC(=O)Nc4cccc(OC)c4)C3)n2)cc1 (stereo not shown) [GSK1379742] | 0
Cl.Cl.NCC(NC(=O)c1cc(-c2ccccc2)c(-c2ccnc3[nH]ccc23)s1)c1ccccc1 (stereo not shown) [GSK1321561] | 0
O=C(Nc1n[nH]c2cc(-c3ccoc3)ccc12)C1CC1 [SB-738481] | 0
Cl.c1ccc(-c2ccc3c(Nc4ccc5[nH]ccc5c4)ccnc3c2)nc1 [GW440138] | 0
COc1cc(Nc2nccc(-c3c(-c4cccc(NC(=O)c5c(F)cccc5F)c4)nn4ncccc34)n2)cc(OC)c1OC [GSK327238] | 0
CCCCc1nn2ncccc2c1-c1ccnc(Nc2ccc(N3CCN(C)CC3)cc2)n1 [GW684941] | 0

SMILES | %Inh [%]
Nc1ncc(-c2ccc3nccc(-c4ccncc4)c3c2)cc1S(=O)(=O)N1CCOCC1 [GSK1627798] | 0
Cc1ccc(S(=O)(=O)Nc2ccc(Nc3nccc(Nc4cccc5[nH]ncc45)n3)cc2)cc1 [GSK581271] | 0
COc1ccc(Nc2nccc(NCCNC(=O)c3cc4ccccc4s3)n2)cc1 [GSK1379896] | 0
NCCCC(NC(=O)c1cc(Br)c(-c2ccnc3[nH]ccc23)s1)c1ccccc1.O=C(O)C(F)(F)F.O=C(O)C(F)(F)F (stereo not shown) [GSK1287544] | 93
CC(C)c1nc(-c2cccc(NS(=O)(=O)c3c(F)cccc3F)c2F)c(-c2ccnc(Nc3ccc(N4CCOCC4)nc3)n2)s1 [GSK2008607] | 0
O=C(NC1CCN(c2ccnc(Nc3ccc(F)cc3)n2)C1)c1cc2ccccc2s1 (stereo not shown) [GSK1379716] | 0
Nc1ncc(-c2cccnc2)c2scc(-c3ccc4c(c3)CCN4C(=O)Cc3ccccc3)c12 [GSK683281] | 0
CC(C)(C)c1ccc2nccc(Nc3cccc(O)c3)c2c1 [GW856795] | 0
COc1cccc(C2=C(Nc3ccc(Cl)c(C(=O)O)c3)C(=O)NC2=O)c1 [SB-390769] | 0
Cc1ccc(F)c(C(=O)Nc2cccc(-c3nn4ccccc4c3-c3ccnc(Nc4cccc(F)c4)n3)c2)c1F [GSK361061] | 0
O=C(Nc1n[nH]c2nc(-c3ccc(O)cc3)ccc12)C1CC1 [SB-710363] | 89
c1ccc(-c2n[nH]cc2Nc2ccnc3ccccc23)nc1 [GW694077] | 7
CCn1c(-c2nonc2N)nc2c(C#CC(C)(C)O)ncc(OCCCCN)c21.O=C(O)C(F)(F)F.O=C(O)C(F)(F)F [GSK507274] | 85
O=C(Nc1cccc(-c2nn3ccccc3c2-c2ccnc(Nc3cccc(C(F)(F)F)c3)n2)c1)c1c(F)cccc1F [GSK292658] | 0
Nc1n[nH]c2cnc(-c3ccccc3)cc12 [SB-642124] | 0
CN(c1ccc(NC(=O)Nc2cc(C(F)(F)F)ccc2F)cc1)c1ccnc(Nc2ccc(S(N)(=O)=O)cc2)n1 [GW809893] | 0
Clc1ccc(-c2nn3ncccc3c2-c2ccnc(Nc3ccc4c(c3)OCCO4)n2)cc1 [GW829116] | 6
Cn1cc(-c2[nH]c3cc(NC(=O)[C@H](N)C4CCCCC4)cc4c3c2C=NNC4=O)cn1 | 0
